Experimental data published in PubChem BioAssay (NCATS).
Active and inactive are the calls of the source.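 Rule for the calls: active = compounds whose dose series gives a full or clear partial fitted curve of increased nuclear translocation; inconclusive = weak partial curve or effect only at the top dose; inactive = no dose-dependent translocation response.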

Biological target: Glucocorticoid receptor (Homo sapiens) (UniProt P04150)
Assay: GR-GFP Redistribution (AID 450)
Conditions: U2OS GR-GFP nuclear translocation, laser cytometry, 2 h
Text: NIH Molecular Libraries Screening Centers Network [MLSCN]
NIH Chemical Genomics Center [NCGC]
The glucocorticoid receptor (GR) Redistribution assay (BioImage) enables the visualization of GR cytoplasmic to nuclear translocation by the use of a GR-GFP fusion. GR is normally cytosolic, however ligands such as dexamethasone, cause nuclear translocation where the protein binds to response elements and interacts with various co-factors to modulate transcription. Because both functional agonists and antagonists can induce nuclear translocation, this assay can detect ligands regardless of their effects on gene expression. GR-GFP expressing U20S cells were used here. Dexamethasone was the positive control for translocation and data normalization. Detection of nuclear translocation was performed in 1536-well plates using the Acumen laser scanning plate cytometer (TTP LabTech). Validation of this assay and a detailed protocol have been described.
NCGC Assay Protocol Summary:
GR-GFP U2OS cells were maintained in DMEM with Glutamax and high glucose, 1% v/v penicillin-streptomycin, and 0.5 mg/mL Geneticin. For cell culture, 10% […] fetal bovine serum (FBS) was used (Invitrogen #26140-079). For cell plating 10% dextran, charcoal-stripped FBS (Hyclone SH30068.03) was used. U2OS cells were trypsin treated, suspended in medium, and passed through a 40 um basket filter. The cells were seeded at 600 cells/5 uL/well into clear-bottom black sided 1536-well plates and incubated for approximately 20 hrs, 37degC, 5%, CO2 in a tissue culture incubator. Twenty-three nL of compound was delivered by pin tool and the plates were incubated as above for 2 hrs. The compounds were tested as a 7-point titration ranging from 46 uM to 0.6 nM. The cells were fixed using the Kalypsys Washer/Dispenser station. The fixing protocol involved aspiration of the cell media, addition of 6 uL/well of PBS, aspiration of PBS, addition of 5uL/well of 100% methanol, aspiration of methanol, and addition of 3 uL/well PBS with 1.5 uM propidium iodide (PI). The plates were read by the Acumen Explorer using a 1 x 8 um scan of the whole well area. PI fluorescence triggered the collection of PI and GFP signals. A nuclei population was defined by a 10 to 100 um width and depth filter that eliminated small and large fluorescent particles. Two subpopulations of nuclei were then defined by peak intensity of GFP fluorescence to obtain translocated and untranslocated objects. The number of translocated objects was used for data normalization.
Keywords: NIH Roadmap, MLSCN, MLI, MLSMR, sOGT, qHTS, NCGC
Potency is the fitted concentration of half-maximal effect.

Sequence of Glucocorticoid receptor (Homo sapiens) (P04150 whole entry, looked up): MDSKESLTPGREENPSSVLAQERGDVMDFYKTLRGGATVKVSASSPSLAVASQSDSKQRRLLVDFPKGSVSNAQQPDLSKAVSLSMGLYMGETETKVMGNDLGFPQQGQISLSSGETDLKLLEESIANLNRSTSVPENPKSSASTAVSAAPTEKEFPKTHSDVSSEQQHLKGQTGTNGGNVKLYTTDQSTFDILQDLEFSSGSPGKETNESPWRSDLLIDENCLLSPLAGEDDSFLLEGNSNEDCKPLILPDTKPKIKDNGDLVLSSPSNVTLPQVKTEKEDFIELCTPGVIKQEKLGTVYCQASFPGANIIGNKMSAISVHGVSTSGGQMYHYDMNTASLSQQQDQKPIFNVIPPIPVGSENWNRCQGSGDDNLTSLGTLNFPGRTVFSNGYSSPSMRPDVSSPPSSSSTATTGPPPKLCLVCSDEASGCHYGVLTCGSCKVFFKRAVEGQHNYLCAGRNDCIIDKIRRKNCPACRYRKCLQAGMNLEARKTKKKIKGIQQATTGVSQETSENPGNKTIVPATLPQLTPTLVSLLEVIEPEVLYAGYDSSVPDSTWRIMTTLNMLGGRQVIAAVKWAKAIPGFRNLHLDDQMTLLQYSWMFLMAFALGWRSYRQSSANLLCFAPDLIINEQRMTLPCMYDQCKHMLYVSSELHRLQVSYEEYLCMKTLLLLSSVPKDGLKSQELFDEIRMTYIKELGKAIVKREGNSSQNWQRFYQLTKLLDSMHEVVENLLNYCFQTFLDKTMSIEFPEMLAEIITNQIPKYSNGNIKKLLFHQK

| SMILES | Potency |
| --- | --- |
| c1cncc(CNc2ncncc2-c2ccc3c(c2)OCO3)c1 | > 46 µM (inactive) |
| O=c1c(-c2ccc(F)cc2)nc2cnc(N3CCOCC3)nc2n1Cc1cccs1 | > 9.22 µM (inactive) |
| FC(F)(F)c1ccccc1-c1cc(NCCN2CCOCC2)ncn1 | > 46 µM (inactive) |
| CN(Cc1ccco1)c1cc(-c2ccoc2)ncn1 | > 46 µM (inactive) |
| Cc1noc(C)c1-c1cc(NCc2cccnc2)ncn1 | > 46 µM (inactive) |
| COc1cccc(-c2nc(NCc3ccccc3)c3ccccc3n2)c1 | > 46 µM (inactive) |
| COc1ccccc1CCn1c(=O)c(-c2cccc(F)c2)nc2cncnc21 | > 9.22 µM (inactive) |
| c1ccc(CNc2cc(-c3cccnc3)ncn2)cc1 | > 46 µM (inactive) |
| COc1ccc2c(c1)c(CC(=O)O)c(C)n2Cc1ccc(F)cc1 | > 46 µM (inactive) |
| COCCn1c(=O)c(-c2ccccc2)nc2cnc(OC)nc21 | > 9.22 µM (inactive) |
| COc1cccc(-c2nccc(NCc3cccc(C)c3)n2)c1 | > 46 µM (inactive) |
| CN(C)c1ccc(-c2nccc(NCCN3CCOCC3)n2)cc1 | > 46 µM (inactive) |
| CCNc1ncc2nc(-c3cn(C)c4ccccc34)c(=O)n(Cc3cccc(OC)c3)c2n1 | > 9.22 µM (inactive) |
| c1nc(N2CCNCC2)c2cc(-c3ccoc3)ccc2n1 | > 46 µM (inactive) |
| COc1cccc(Nc2ncc3nc(C)c(=O)n(C)c3n2)c1 | > 9.22 µM (inactive) |
| COc1ccccc1-c1nccc(-n2ccnc2)n1 | > 46 µM (inactive) |
| CN(C)c1ncc2nc(-c3ccccc3)c(=O)n(-c3ccccc3)c2n1 | > 9.22 µM (inactive) |
| COc1ccc(-n2c(=O)c(-c3ccccc3)nc3cnc(N4CCNCC4)nc32)cc1 | > 9.22 µM (inactive) |
| Cn1c(=O)c(-c2cc(F)cc(F)c2)nc2cnc(N3CCOCC3)nc21 | > 9.22 µM (inactive) |
| COc1ccc(CNc2ncnc3ccc(-c4ccccc4CN(C)C)cc23)c(OC)c1 | > 46 µM (inactive) |

| SMILES | Potency |
| --- | --- |
| O=c1c(-c2ccc(F)cc2)nc2cnc(N3CCNCC3)nc2n1Cc1ccc(F)cc1 | > 9.22 µM (inactive) |
| COc1ccc(Oc2ncc3nc(CCc4ccccc4)c(=O)n(C[C@H]4CCCO4)c3n2)cc1 | > 9.22 µM (inactive) |
| CN(C)c1ccc(-c2ccc3ncnc(-n4ccnc4)c3c2)cc1 | > 46 µM (inactive) |
| O=c1cnc2cnc(N3CCNCC3)nc2n1Cc1ccc(F)cc1 | > 9.22 µM (inactive) |
| COc1ccc(-n2c(=O)cnc3cnc(Oc4ccccc4)nc32)cc1 | > 9.22 µM (inactive) |
| Cc1noc(C)c1-c1ccc2ncnc(NCc3cccnc3)c2c1 | > 46 µM (inactive) |
| O=c1cnc2cnc(N3CCOCC3)nc2n1C1CC1 | > 9.22 µM (inactive) |
| CS(=O)(=O)Nc1cccc(-c2cncnc2NCc2cccs2)c1 | > 46 µM (inactive) |
| COc1ncc2ncc(=O)n(C)c2n1 | > 9.22 µM (inactive) |
| Cc1ccccc1-c1nccc(NCc2cccs2)n1 | > 46 µM (inactive) |
| COc1ccc(-n2c(=O)c(C)nc3cnc(N4CCNCC4)nc32)cc1 | > 9.22 µM (inactive) |
| CN(C)c1ccnc(-c2cccc(NS(C)(=O)=O)c2)n1 | > 46 µM (inactive) |
| CN(C)C(=O)c1ccc(-c2ccc3ncnc(N4CCC(C(=O)O)CC4)c3c2)cc1 | > 46 µM (inactive) |
| O=c1cnc2cnc(Nc3ccccc3)nc2n1Cc1ccc(F)cc1 | > 9.22 µM (inactive) |
| Cc1noc(C)c1-c1cncnc1NCc1cccnc1 | > 46 µM (inactive) |
| COc1ccc(-c2nc3cnc(N4CCOCC4)nc3n(-c3ccccc3)c2=O)cc1 | > 9.22 µM (inactive) |
| CN(C)c1ncc2nc(-c3ccc(F)cc3)c(=O)n(Cc3cccs3)c2n1 | > 9.22 µM (inactive) |
| FC(F)(F)c1ccccc1-c1nccc(N2CCNCC2)n1 | > 46 µM (inactive) |
| COc1cccc(-c2ccc3ncnc(NCc4ccccc4)c3c2)c1 | > 46 µM (inactive) |
| Cc1noc(C)c1-c1cncnc1NCCN1CCOCC1 | > 46 µM (inactive) |
